Bioassay records deposited in PubChem by National Center for Advancing Translational Sciences (NCATS).
NPC1 promoter act: qHTS Assay for NPC1 Promoter Activators; AID 485313, 2010; Huh7 NPC1 promoter luciferase reporter, 24 h; hit rate 2.4% among 320,000; Potency, µM (titrated, usually from 9.22 µM), for the others: at the highest dose activation, actives largely listed as activators; note: % of control where 0% means no effect; nearly all actives have a fitted effect of over 60% in size
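Stable NPC1-promoter luciferase Huh7 line; cpd (DMSO) 24 h, 37 °C, 5% CO2; Amplite luciferase reagent 10 min RT; luminescence readout. qHTS format.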
FLuc modulator: qHTS profiling assay for firefly luciferase inhibitor/activator using purifed enzyme and Km concentrations of substrates (counterscreen for miR-21 project). purified FLuc, Km substrates, luminescence inhibition. Potency, µM (doses to about 57.5 µM), without a hit: top-dose activity change, negative = inhibition, actives largely listed as inhibitors. hit rate 6.9% among 360,000. AID 588342, 2011;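 note: plate controls were vehicle for no effect and reference inhibitor for full effect; nearly all actives have a fitted effect of over 55% in size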
Target sequence (P08659 whole entry, looked up): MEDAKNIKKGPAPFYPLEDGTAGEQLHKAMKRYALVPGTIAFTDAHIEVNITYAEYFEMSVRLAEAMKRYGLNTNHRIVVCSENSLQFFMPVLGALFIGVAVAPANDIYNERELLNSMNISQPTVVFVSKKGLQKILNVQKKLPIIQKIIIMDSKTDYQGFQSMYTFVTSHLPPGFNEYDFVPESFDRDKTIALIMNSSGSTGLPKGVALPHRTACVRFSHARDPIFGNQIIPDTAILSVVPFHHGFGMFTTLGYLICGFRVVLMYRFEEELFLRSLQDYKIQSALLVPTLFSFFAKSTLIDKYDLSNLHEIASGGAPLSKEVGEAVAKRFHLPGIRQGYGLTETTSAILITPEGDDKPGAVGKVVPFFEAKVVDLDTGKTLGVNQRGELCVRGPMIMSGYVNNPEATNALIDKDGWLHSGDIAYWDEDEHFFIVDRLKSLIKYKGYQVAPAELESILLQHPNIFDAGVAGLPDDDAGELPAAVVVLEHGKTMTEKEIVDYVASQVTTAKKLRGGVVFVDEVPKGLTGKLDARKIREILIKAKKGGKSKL
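Purified P. pyralis luciferase, 10 nM final, with Km-level 10 uM D-luciferin and 10 uM ATP in 50 mM Tris acetate pH 7.5, 10 mM Mg acetate, 0.01% Tween-20, 0.05% BSA; 6-point qHTS titration about 60 µM downward; luminescence read.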
Luc counter: Counterscreen for Luciferase (Kinase-Glo TM) Inhibition | Luciferin 4-monooxygenase (Photuris pensylvanica), Q27757 | Potency, µM (doses to about 38.3 µM), without a hit: at the highest dose activity change, negative = inhibition, most hits filed as inhibitors | hit rate 0.28% among 200,000 | Kinase-Glo luciferase, ATP luminescence, 8 min | AID 1379, 2008; note: % is set by controls: 0 for no effect and ±100 for the full control effect; nearly all actives have a fitted effect of over 60% in size
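Substrate mix (final 50 mM imidazole pH 7.2, 50 mM KCl, 7 mM MgCl2, 10 uM ATP, 0.01% Tween 20, 0.05% BSA) plus pin-tool compound, then Kinase-Glo detection mix; 8 min ambient, luminescence read.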
ELG1 genotox: qHTS screen for small molecules that induce genotoxicity in human embryonic kidney (HEK293T) cells expressing luciferase-tagged ELG1. HEK293T ELG1-luciferase reporter, luminescence, 16 h. Potency, µM (doses to about 46 µM), for inactives: at the top dose activity change, positive = activation, actives largely listed as activators. hit rate 1.3% among 330,000. AID 504466, 2011; note: % of control where 0% means no effect; nearly all actives have a fitted effect of over 60% in size
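Genotoxicity was scored as increased ELG1-luciferase reporter signal, measured by ONE-Glo luminescence (30 min, room temperature). Compound or vehicle exposure of the HEK293T reporter cells lasted 16 hr at 37°C.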
SMN2 splice up: qHTS Assay for Enhancers of SMN2 Splice Variant Expression. hit rate 2.8% among 210,000. Potency, µM (top dose mostly 46.1 µM), without a hit: at the highest dose activity change, positive = activation, hits mostly activators. AID 1458, 2008. HEK293 SMN2-luciferase splicing reporter, luminescence, 30-36 h; note: % of control where 0% means no effect; nearly all actives have a fitted effect of over 55% in size
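HEK293 cells carry an SMN2 […]–luciferase reporter in which exon 7 inclusion puts luciferase in frame. Cells were plated 10-12 h before compound addition, then incubated 30-36 h at 37C. ONE-Glo luminescence was read; sodium butyrate at 4.5 mM final served as control.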
Rab9 promoter act: qHTS Assay for Rab9 Promoter Activators. Huh7 Rab9 promoter-luciferase reporter, luminescence, 24 h. AID 485297, 2010. hit rate 2.8% among 320,000. Potency, µM (highest dose often 9.22 µM), inactives show at the highest dose activation, negative = inhibition, hits mostly activators; note: % of control where 0% means no effect; nearly all actives have a fitted effect of over 60% in size
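Quantitative HTS format; Huh7 Rab9-luciferase reporter cells (1500/well) receive compound 2 h post-plating, incubate 24 h at 37 °C, then get luciferase reagent for 10 min before luminescence reading.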
Active calls of the source: *; ? = inconclusive; . = no result shown; [ ] = another dose, or the depositor's remark. In the library only some 7.5% were active in any assay of this set; here they are far more common. Calls come from the whole dose curve; as a rule, active = well fitted curve in the direction sought with a large enough effect; inconclusive = small, poorly fitted or top-dose-only effect, or another doubt; inactive = no such curve, though single readings can be large; an effect the other way counts as inactive or inconclusive. Potency is the fitted concentration of half-maximal effect.

SMILES	NPC1 promoter act	FLuc modulator	Luc counter	ELG1 genotox	SMN2 splice up	Rab9 promoter act
CN1CCSc2ccc(C(=O)Nc3ccc(Cl)cc3)cc21	2.82µM*	?	.	?	.	3.55µM*
O=S(=O)(Nc1ccc(-c2nc3cccnc3s2)cc1)c1cccs1	28.4%	-14.8%	-0.1%	?	?	26.8%
C/C(=N\NC(=O)Cc1ccc(Cl)cc1)c1cccc(NC(=O)c2cccnc2)c1	0.9%	0.1%	.	-1.0%	.	-1.0%
CCN(CC)c1ccc(-c2nnc(SCC(=O)N(CCOC)c3c(N)n(CC(C)C)c(=O)[nH]c3=O)o2)cc1	-2.6%	6.75µM*	.	0.1%	.	-1.4%
C=C(C)CN(CC)C(=O)CCc1nnc(CCCc2ccccc2)o1	3.55µM*	12µM*	.	?	.	3.16µM*
COc1ccc([N+](=O)[O-])cc1NC1CCN(C(=O)c2cccs2)CC1	-0.5%	1.4%	.	5.3%	.	6.2%
O=C(NCC1CCCO1)c1ccccc1NS(=O)(=O)c1cc([N+](=O)[O-])ccc1Cl (stereo not given)	.	.	.	-4.8%	.	.
CCCOc1ccc(CSc2nc3ccccc3[nH]2)cc1	25.0%	2.13µM*	-23.4%	?	20.4%	?
COc1ccc(OCC(=O)Nc2nc3cc4c(cc3s2)OCCO4)cc1	.	.	.	-1.6%	.	.
CC/C=C/C(=O)N1CC2(CC(c3cccc(NC(=O)COc4ccc(Cl)cc4)c3)=NO2)C[C@H]1C(N)=O (stereo not given in full)	5.1%	12µM*	.	-10.7%	.	-0.2%
O=C(Nc1cccc(-c2ccc(N3CCCCC3)nn2)c1)c1ccco1	3.98µM*	0.379µM*	.	1.64µM*	.	2.82µM*
COc1cc(/C=N/NC(=O)c2cccc([N+](=O)[O-])c2)ccc1OCc1ccc(C)cc1	-3.9%	21.3µM*	-5.4%	?	?	-0.4%
O=C(/C=C/c1ccccc1Cl)NC1CCS(=O)(=O)C1 (stereo not given)	-3.0%	-2.1%	-0.6%	4.5%	.	-4.3%
CC(=O)Nc1cccc(NC(=O)Nc2ccc(F)cc2F)c1	-0.6%	?	-3.3%	4.5%	70.8%	1.3%
C/C(=N\Nc1nc(C(C)(C)C)cs1)c1ccc(O)cc1	?	21.3µM*	.	?	.	?
C/C(=N\NC(=O)c1ccc(Cl)c(Cl)c1)c1ccc(Br)s1	-9.2%	0.0%	-0.4%	-0.2%	-46.1%	-8.1%
COc1cccc(/C=C2\Oc3cc(OCC(=O)N4CCCC4)ccc3C2=O)c1OC	-3.5%	9.53µM*	.	1.8%	.	-1.5%
COc1ccc(NC(=O)C(C)Sc2cc(-c3ccccc3)nc(C)n2)cc1Cl (stereo not given)	.	0.8%	.	.	.	.
Cc1oc(C(=O)Nc2ccc(C(=O)O)cc2)cc1COc1ccccc1	0.5%	10.7µM*	-2.8%	8.5%	-0.6%	13.3%
COc1ccc(C(=O)Nc2nc3ccc(OC)cc3s2)cc1	2.51µM*	1.69µM*	.	?	.	?
CCCCOC(=O)c1ccc(-n2nnc3c(sc4nc(C)cc(C)c43)c2=O)cc1	.	-1.2%	.	.	18.3%	.
Clc1ncccc1-c1nc2ccccc2s1	26.3%	15.1µM*	-8.1%	?	.	-2.4%
Cc1cc(-c2ccccc2)nc(N/N=C/c2ccc([N+](=O)[O-])cc2)n1	-3.5%	-25.8%	-2.4%	-8.3%	0.8%[1.84 µM]	0.9%
CCOc1ccc(NC(=S)NC(=O)/C=C/c2ccc(C)cc2)c([N+](=O)[O-])c1	8.9%	?	-1.9%	?	.	5.9%
Cc1cc(C(=O)Nc2ccc(OCc3ccccc3)cc2)c(C)o1	?	16.9µM*	11.2µM*	?	?	?
SMILES	NPC1 promoter act	FLuc modulator	Luc counter	ELG1 genotox	SMN2 splice up	Rab9 promoter act
CN(C(=O)COC(=O)c1cc2ccccc2cc1O)C1CCCCC1	7.4%	19µM*	.	0.8%	.	0.5%
COc1cc(-c2nnc(CSc3nnc(Nc4ccc(Oc5ccccc5)cc4)s3)o2)cc(OC)c1OC	15.3%	9.53µM*	-0.7%	-2.4%	12.6%	14.3%
Cc1cc([N+](=O)[O-])ccc1NC(=O)c1cncc(Br)c1	-3.1%	2.0%	1.6%	-5.5%	-4.0%	0.7%
NC(=O)c1ccc(F)cc1	0.7%	0.9%	-3.3%	2.2%	-0.6%	-3.5%
CC(C)(C)c1ccc(OCc2nc(-c3ccccn3)no2)c(Br)c1	.	3.01µM*	-3.0%	.	12.6µM*	.
O=[N+]([O-])c1ccc2nc(-c3ccc(Cl)cc3)n(OCc3ccccc3)c2c1	?	12µM*	-1.8%	?	2.3%	?
CC(=O)c1cc(-c2ccc(F)cc2)n(CC(=O)NC2CCC(C)CC2)c1C (stereo not given)	.	0.1%	.	.	.	.
CC(C)CCN(C(=O)c1cn2ccccc2n1)c1c(N)n(Cc2ccccc2)c(=O)[nH]c1=O	0.6%	2.3%	.	-0.6%	.	0.6%
CCOc1ccc(-c2nnc(SCC(=O)Nc3cccc(Cl)c3C)o2)cc1	.	13.5µM*	.	.	.	.
Cc1nn(C)c(C(=O)N/N=C/c2ccc(-c3ccccc3)cc2)c1Cl	-6.7%	4.3%	.	6.6%	.	7.1%
COCCn1c(=O)c(-c2ccc(OC)cc2)nc2cnc(OC)nc21	.	.	-3.2%	.	3.3%	.
CCOC(=O)N1CCC(N2Cc3cccc(C(=O)Nc4ccc(CC)cc4)c3C2=O)CC1	0.3%	12µM*	17.4%	-15.4%	6.7%	0.6%
COC(=O)c1cnc(N2CCCN(S(=O)(=O)c3ccc(C(F)(F)F)cc3)CC2)nc1C(F)(F)F	1.1%	-1.5%	.	-7.8%	.	-3.5%
c1ccc(OCCn2c(COc3ccccc3)nc3ccccc32)cc1	.	?	.	.	-1.6%	.
COc1cccc(OC)c1C(=O)Nc1cccc(C(C)=O)c1	-2.0%	2.6%	3.7%	2.8%	0.9%	2.6%
COc1ccc(-c2csc(NC(=O)c3ccccc3S(C)(=O)=O)n2)cc1	-0.2%	?	-1.4%	-10.3%	-13.5%	6.2%
CCOc1ccccc1-c1nnc(CS(=O)(=O)c2ccccc2)o1	?	-0.6%	.	0.3%	.	7.1%
Cc1c(-c2ccc(Cl)cc2)c(=O)oc2c(CN3CCOCC3)c(O)ccc12	.	-20.3%	.	.	.	.
CCOC(=O)N1CCC(N2Cc3cccc(C(=O)Nc4ccc(OCC)cc4)c3C2=O)CC1	0.7%	12µM*	.	-6.7%	.	-1.7%
COc1ccc(/C=N/c2oc(C)c(C)c2C#N)c(OC)c1	-1.5%	1.4%	0.6%	1.6%	.	-2.1%
O=C(COC(=O)c1ccc(Br)cc1)NCCc1ccccc1	-0.4%	3.1%	3.0%	-1.7%	5.6%	1.4%
COc1ccc(C(=O)Nc2ccccc2C(=O)NC(Cc2ccc(O)cc2)C(=O)NNC(=O)c2ccccc2)cc1 (stereo not given)	-1.2%	4.78µM*	-2.4%	-5.1%	22.2%	0.4%
O=c1oc2c(CN3CCN(CCO)CC3)c(O)ccc2cc1-c1ccccc1	.	-9.7%	.	.	.	.
Cc1nnc(NC(=O)c2cc3ccccc3o2)s1	?	6.01µM*	.	?	.	?
O=C(O)c1cccc(-c2nc3ccccc3[nH]2)c1	?	1.9µM*	-10.9%	-5.9%	15.8µM*	?
